# High-throughput results from PubChem BioAssay.
# Hits are enriched below; roughly 4.5% of the tested compounds scored in any of these assays.
# PrP 5UTR inh: suppresses PrP 5' UTR mRNA reporter expression. 340,000 tested, 0.35% active. cell-based PrP 5' UTR mRNA reporter, plate reader. inhibition, % (test concentration not listed). AID 488862; in the data active = inhibition above about 52%; also: 0 = median of the neutral control wells
# PrPC surface inh: reduces human prion protein on the cell surface | cell surface PrPC, TR-FRET read-out | inhibition, % at 13.8 µM | P04156 | 370,000 tested, 0.43% active; in the data active = inhibition above about 24%; also: 0% = median of the test wells and 100% = reference compound wells
# BJeLR viability: BJeLR cell viability loss; BJeLR (HRASV12) viability, CellTiter-Glo ATP luminescence, 48 h; inhibition, % (concentration not given with the values); 300,000 tested, 0.17% active; AID 1554; in the data active = inhibition above about 50%
# GDH-TPI counter-1: counter-screen for M. tuberculosis FBA inhibitors: GDH-TPI coupled enzymes | GDH-TPI coupled enzyme counterscreen, NADH absorbance | inhibition, % at 4.8 µM | 360,000 tested, 1.2% active | AID 588335; in the data active = inhibition above about 30%;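 also: 0% = DMSO wells and 100% = wells lacking the enzyme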
# Mtb FBA inh: Mtb fructose-bisphosphate aldolase inhibition; purified M. tuberculosis FBA, fluorescence read-out; inhibition, % at 1 µM; P9WQA3; 360,000 tested, 2.3% active;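 also: 0% = vehicle and 100% = reference inhibitor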
# Target sequence (P9WQA3 whole entry, looked up): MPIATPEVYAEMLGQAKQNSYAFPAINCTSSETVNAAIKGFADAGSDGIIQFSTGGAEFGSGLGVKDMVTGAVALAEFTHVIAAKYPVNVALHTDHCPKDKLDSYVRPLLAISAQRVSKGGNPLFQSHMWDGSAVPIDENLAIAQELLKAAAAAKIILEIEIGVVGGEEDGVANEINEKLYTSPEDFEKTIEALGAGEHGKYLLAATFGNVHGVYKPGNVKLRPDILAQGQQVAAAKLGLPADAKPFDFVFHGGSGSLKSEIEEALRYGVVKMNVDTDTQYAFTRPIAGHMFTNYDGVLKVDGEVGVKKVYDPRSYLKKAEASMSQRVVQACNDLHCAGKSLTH
# PfHsp40 yeast: compounds rescuing yeast from Plasmodium falciparum HSP40 toxicity | 340,000 tested, 0.68% active | growth rescue, % at 12.5 µM | S. cerevisiae expressing PfHsp40, growth rescue, ATP luminescence; in the data active = growth rescue above about 28%, passing the limit was not always enough;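 also: yeast W303a lacking pdr1 and pdr3 grown in galactose medium; growth measured after three days at 30 °C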
# Mtb FBA inh conf: confirmation of M. tuberculosis fructose-bisphosphate aldolase inhibitors; inhibition, % at 1 µM; 5,600 tested, 78% active; shares compounds with Mtb FBA inh; purified M. tuberculosis FBA, fluorescence read-out;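 also: 0% = vehicle wells and 100% = reference inhibitor wells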
# GDH-TPI counter-2: inhibits GDH-TPI coupling enzymes, flagging Mtb FBA hits. shares compounds with Mtb FBA inh. 5,600 tested, 81% active. GDH-TPI coupled enzyme counterscreen, fluorescence. AID 652141. inhibition, % at 1 µM; in the data active = inhibition above about 10%
# GDH-TPI dose: inhibits GDH-TPI coupling enzymes in dose response. shares compounds with Mtb FBA inh. GDH-TPI coupled enzyme assay, fluorescence, artifact counterscreen. IC50, µM. 170 tested, 79% active; call rule not given here
# * hit, by the source's call; . = no result shown; + = active, no number. Rule as the data show it, unless noted: active = inhibition above about 27%; inactive = the rest.
SMILES,PrP 5UTR inh,PrPC surface inh,BJeLR viability,GDH-TPI counter-1,Mtb FBA inh,PfHsp40 yeast,Mtb FBA inh conf,GDH-TPI counter-2,others
CSCC[C@H](NC(=O)c1cc2c([nH]c3ccccc32)c(-c2ccccc2)n1)C(=O)O,-16,1,-5,12,47*,1,24,15*,
Cc1cc(N)c2ccccc2n1,-18,-5,-14,-7,-4,2,.,.,
Cc1ccc(CNC(=O)OC(C)(C)C)c(/C=C/S(=O)(=O)NCc2ccc(F)cc2)c1,.,14,.,.,.,.,.,.,
COCCOC(=O)CSc1ncccc1-c1nc2cc(C)c(C)cc2[nH]1,-41,7,25,29,30*,0,191*,156*,
Cc1ccccc1NC(=O)c1sc2nc(N3CCOCC3)c3c(c2c1N)CCCC3,-10,3,-9,15,13,0,.,.,
COc1ccc(Oc2c(Cl)cnn(-c3ccc(C(C)C)c(C)c3)c2=O)cc1,.,-11,.,.,.,.,.,.,
COc1cc(N/N=C/c2ccc(N(C)C)cc2)ncn1,3,6,7,27,14,-1,.,.,
O=c1oc2cccnc2n1CCS(=O)(=O)c1ccc(F)cc1,10,6,-1,8,39*,-1,4,1,
CC1C(=O)N(Cc2cn(CC3CCCCC3)nn2)CCS(=O)(=O)N1Cc1ccc(-c2cccc(CO)c2)cc1 (stereo not given),.,-2,.,6,0,.,.,.,
CCN1CCN(CC(O)COc2ccc(C)c(C)c2)CC1 (stereo not given),-9,0,8,4,0,0,.,.,
COCCCn1c(C(=O)NCCC2=CCCCC2)cc2c(=O)n3cccc(C)c3nc21,-19,4,-1,0,6,0,.,.,
CCN(CC)CCCNC(=O)CCC(=O)Nc1ccc2nc(N3CCCCC3)cc(C)c2c1,-16,-10,-3,7,108*,0,87*,95*,
Cc1ccc(C2CCN(C(=S)Nc3cccc(C)c3)C2)cc1 (stereo not given),-13,4,-3,-20,6,5,.,.,
CC(Oc1ccc2ccc(=O)oc2c1)C(=O)NCCN1CCOCC1 (stereo not given),-3,-8,9,21,28*,-1,151*,110*,
Cc1cc(OCC(=O)N2C[C@H]3C[C@@H](C2)c2cccc(=O)n2C3)c2c(C)c(C)c(=O)oc2c1,-15,-1,2,9,40*,-1,39*,23*,
O=C(NCc1ccco1)/C(=C\c1ccco1)NC(=O)c1ccco1,-11,0,7,8,-2,0,.,.,
CCN(CC)CCOC(=O)c1cccc2c1-c1ccccc1C2O (stereo not given),-24,-1,4,-4,29*,-1,46*,35*,
COc1ccc2c(c1OC)C(=O)OC2Nc1nc(-c2ccc(-c3ccccc3)cc2)cs1 (stereo not given),-68,1,-5,26,34*,1,16,-1,GDH-TPI dose=9.5*
Cc1ccc(-c2nc3cc(N)ccc3o2)c(C)c1,-33,-2,-2,9,10,1,.,.,
COc1ccc(-n2c(C)c(C(C)=O)c(C(C)=O)c2C)cc1,4,4,6,6,2,-1,.,.,
O=C(/C=C/c1ccc(Cl)c(C(F)(F)F)c1)N1CCN(c2ccccn2)CC1,-18,5,0,5,93*,-2,143*,129*,
CC(C)(C)c1ccc(S(=O)(=O)N2CCN(c3ccccn3)CC2)cc1,-9,-2,5,13,0,-1,.,.,
CNC(=S)Nc1ccc(-c2nc3ccc(C)cc3s2)cc1,-5,12,3,20,93*,14,45*,32*,
CCOC(=O)N1CCN(C(=O)c2cc3c(=O)n4cccc(C)c4nc3s2)CC1,-13,-2,-6,9,16,0,.,.,
COCCCNC(=O)C[C@H]1C[C@@]2(C(=O)OC)C(=C[C@H](C(C)C)O[C@@H]2C2CC2)N(Cc2ccco2)C1=O,.,-1,.,.,.,.,.,.,
SMILES,PrP 5UTR inh,PrPC surface inh,BJeLR viability,GDH-TPI counter-1,Mtb FBA inh,PfHsp40 yeast,Mtb FBA inh conf,GDH-TPI counter-2,others
Nn1c(-c2ccccc2)cc(-c2ccccc2)cc1=O,5,-3,-6,16,5,-1,.,.,
COc1ccc2nc(NCCCNC(=O)c3cc(OC)c(OC)c(OC)c3)c(C#N)cc2c1,-16,-13,0,8,32*,0,13,-5,GDH-TPI dose=4.4*
Cc1cc(N2CCOCC2)nc2ccc(NC(=S)NC(C)C)cc12,-17,-6,-13,8,37*,0,108*,96*,
COc1ccc2oc(C(=O)OCC(=O)N3CCN(S(=O)(=O)c4ccc(C)cc4)CC3)c(C)c2c1,-4,-1,-6,-2,23,1,.,.,
CCN(Cc1cn(Cc2ccccc2)nn1)S(=O)(=O)c1ccc(F)cc1Br,.,0,.,.,.,.,.,.,
N#Cc1nn(-c2ccccc2)nc1N1CCCCC1,-1,5,3,12,38*,-2,129*,106*,
CC(C)=CCN1CCN(Cc2cccc3nonc23)CC1CCO (stereo not given),-25,-11,0,-1,-2,-2,.,.,
Cc1c(OCC(=O)N[C@@H](Cc2ccccc2)C(=O)O)ccc2c1oc(=O)c1ccccc12,-6,1,8,12,52*,0,+,+,
Cc1cccc(-c2oc3ccc(-c4ccc5c(c4)OCO5)cc3c2/C=C/c2ccc(N)cc2)c1,5,.,-2,21,44*,0,135*,120*,
CC(=O)NN1C(=O)c2ccccc2NC1c1ccoc1 (stereo not given),-17,0,0,-3,35*,-1,38*,19*,
C=CCc1c(OC)ccc2ccc(=O)oc12,-12,5,-2,6,55*,0,124*,105*,
Cc1cccn2c(=O)c3cc(C(=O)NC4CCCCC4)c(=N)n(Cc4ccc(F)cc4)c3nc12,-16,-8,-15,-1,31*,8,+,+,
C[C@H]1[C@@H](NC(=O)c2ccc(C(C)(C)C)cc2)CC[C@@]23CCCN2C(=O)CCC[C@@H]13,.,-5,.,.,.,.,.,.,
Cc1ccc(S(=O)(=O)N[C@@H](C)CO)cc1,.,0,.,.,.,.,.,.,
COC(=O)c1cc(-c2ccc(Br)cc2)c2c(=O)[nH]c(=O)n(C)c2n1,-8,-3,-7,26,9,-1,.,.,
CCCOc1ccc2oc(=O)c3c(c2c1)CCCN3C(=O)CN1CCN(C(=O)c2ccco2)CC1,.,.,-1,.,.,.,.,.,
CNc1cncc(-c2ccc(OC)c(OC)c2)n1,.,-1,.,20,58*,.,78*,63*,
COc1ccc(C2(c3ccc(OC)cc3)NC(=O)NC2=O)cc1,-15,0,-2,4,-6,-1,.,.,
